Measurements reported in PubChem BioAssay AID651871 (Sanford-Burnham Center for Chemical Genomics, 2012).
Where “and” joins values, the source holds several entries; their conditions need not be identical. Equal entries are not always repeated.

Tested on: H9c2
Assay: cardiomyocyte survival under oxidative or metabolic stress – cell-based, panel, H9c2 and HL-1, ATP luminescence, set 2, SAR follow-up (AID 651871);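 note: cells exposed to stressor for 2 h before ATP readout; reference of the scale not given here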
Conditions: H9c2/HL-1 cardiomyocytes, H2O2 oxidative stress; with H2O2, run 1, at 79 µM (top of the series)

Row | SMILES | activity (protection/inhibition)
1 | CCOC(=O)c1cccc(NC(=O)CNC(=O)c2cc(-c3cc(OC)c(OC)c(OC)c3)nc3ccccc23)c1 | 77.6%
2 | COc1ccc2c(c1OC)C(=O)N1c3ccccc3C(=O)N(Cc3cccc(Cl)c3Cl)C21 (centres undefined) | 62.2% and 104% and 61.7%
3 | COc1ccc2nc(-c3cc(OC)c(OC)c(OC)c3)cc(C(=O)NCC(=O)Nc3ccc(C(C)=O)cc3)c2c1 | 92.2% and 97.6%
4 | COc1cc(-c2cc(C(=O)Nc3cccc(C(=O)NCc4ccccc4)c3)c3ccccc3n2)cc(OC)c1OC | 83.5%
